# Measured values reported in PubChem BioAssay AID1259415 (National Center for Advancing Translational Sciences (NCATS), 2018).
# “And” between values parts separate entries of the source, which are not always exact repeats. Identical values can stand only once. The whole screen tested about 410,000 compounds, of which about 18,000 (4.4%) were called active. Roughly 7% stayed inconclusive and do not appear here. Cut-off read from the data, not from the text of the source: active = activity change below about -60%; inconclusive = no clear call, values can overlap the other calls; inactive = above about -39%. The list comes from a sample in which actives are over-represented; it also holds similar structures and randomly drawn compounds. More than one record can exist for a structure, and the calls need not agree.
# Experiment: qHTS Assay for inhibitors of the human cytomegalovirus (HCMV)
# Conditions: HFF cells, HCMV-luciferase reporter, 72 h; at 57.5 µM; stronger effect = lower value
# Procedure, shortened: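 Inhibition of viral replication was scored as loss of reporter luminescence in HFFs infected with HCMV-luciferase (MOI 1 PFU/cell) for 72 h; compounds tested at 2 doses, normalized to buffer and Salinomycin controls.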
# % is set by controls: 0 for no effect and ±100 for the full control effect.
row,SMILES,"activity change, negative = inhibition"
1,COc1ccc(N(C)S(=O)(=O)c2ccc3c(c2)CC(C)N3C(=O)C2CC2)c(OC)c1 (stereo unspecified),-22.8% (inactive)
2,CCOc1ccc(C(C(=O)NC2CCCC2)N(C(=O)c2snc(C(N)=O)c2N)C2CCCC2)cc1 (stereo unspecified),-24.5% (inactive)
3,CCOc1ccccc1N(C)C(=O)c1cc2c(s1)-c1ccccc1OC2,2.75% (inactive)
4,CN(C(=O)CC(NC(=O)c1ccccc1)(c1ccccc1)c1ccccc1)c1ccccc1,-66.2% (active)
5,CCc1ccc(C2C(C(=O)Nc3ccccc3)=C(C)Nc3c(C(=O)Nc4ccc(C)cc4)cnn32)cc1 (stereo unspecified),-39.9% (inactive)
6,COc1ccc(C(=O)/C=C/c2ccc(-c3ccccc3)cc2)cc1CSCC(=O)O,-1.55% (inactive)
7,CCN(CC(=O)Nc1c(F)cccc1F)C(=O)c1cnc(C)cn1,-12.6% (inactive)
8,C/C(=N\Nc1ccc([N+](=O)[O-])cc1)c1ccc(-n2nncc2C(C)(C)C)cc1,-14.8% (inactive)
9,O=C(O)c1ccc(Cn2cnc3c(=S)nc[nH]c32)cc1,1.65% (inactive)
10,O=C(CN(Cc1ccccc1)C(=O)CCC(=O)Nc1ccccn1)NCCc1ccccc1,18.2% (inactive)
11,CC1CCCN(c2nc3c(S(=O)(=O)c4ccc(C(C)C)cc4)nnn3c3ccsc23)C1 (stereo unspecified),20% (inactive)
12,O=C(Cn1c(=O)n(CC2CS2)c2ccccc21)N1CCCCC1 (stereo unspecified),-89.4% (active)
13,Cc1ccccc1Cn1nc(C)c(NC(=O)C(F)(F)F)c1C,-69.7% (active)
14,CCc1ccccc1NC(=O)N1CCC2(CC1)Oc1ccccc1C(=O)N2Cc1ccccc1F,6.91% (inactive)
15,Cc1ccccc1CN1C[C@@H]2C[C@@H](c3cn(C)nc3-c3ccccc3)N3CCC[C@@]23C1=O,32.8% (inactive)
16,Cc1ccc(S(=O)(=O)N(C)C)cc1NC(=O)COC(=O)C1COc2ccccc2O1 (stereo unspecified),19% (inactive)
17,COc1ccccc1-c1noc(CSc2nc(C)cc(=O)[nH]2)n1,-61.9% (active)
18,Cc1cc(C)c(-c2csc(NC(=O)CCCc3nc4ccccc4c(=O)[nH]3)n2)c(C)c1,-72.6% (active)
19,COc1ccc2ncc3c(-c4ccc(C)c(C)c4)nn(CC(=O)NC4CCCC4)c3c2c1,14.2% (inactive)

row,SMILES,"activity change, negative = inhibition"
1,COc1ccc(CNC(=O)COc2cccnc2[N+](=O)[O-])cc1,1.06% (inactive)
2,Cc1c(-c2nc(-c3ccc4c(c3)OCO4)no2)nnn1-c1ccc(Br)cc1F,-0.877% (inactive)
3,Oc1ccccc1-c1nc2ccc(Cl)cn2c1Nc1ccc2c(c1)OCCO2,-5.59% (inactive)
4,CCCC[C@@H]1CN=C(N)N1CCc1cc(C(F)(F)F)cc(C(F)(F)F)c1,-75% (active)
5,COc1ccc(NC(=O)Cn2c(=O)n(CCC(C)C)c(=O)c3cccnc32)cc1Cl,-4.37% (inactive)
6,CC(C)c1ccc(NC(=O)c2ccc(Cn3nc(N4CCN(c5ccccc5)CC4)ccc3=O)o2)cc1,-19.5% (inactive)
7,O=C(NCc1ccco1)c1ccc([N+](=O)[O-])cc1Cl,-4.15% (inactive)
8,COc1ccc(N2CCN(c3cc(C)nc4nncn34)CC2)cc1,-72.4% (active)
9,O=C(N/N=C/c1c(O)n(C2CC2)c(=S)[nH]c1=O)c1ccccc1Cl,-9.9% (inactive)
10,C#CC(C)(CC)NC(=O)Cn1nnc(-c2ccc(OCc3c(F)cccc3Cl)cc2)n1 (stereo unspecified),-28.3% (inactive)
11,Cc1noc(C)c1S(=O)(=O)N(C)C[C@H]1Oc2c(NC(=O)Nc3ccc4c(c3)OCO4)cccc2C(=O)N([C@H](C)CO)C[C@@H]1C,22.1% (inactive)
12,C/C(CCc1ccccc1)=N\NC(=O)c1ccc(CN2CCOCC2)cc1,-12.4% (inactive)
13,Cc1ccc(Cn2c(C)c3cnn(CC(=O)NCc4ccccc4)c(=O)c3c2C)cc1,-4.95% (inactive)
14,CN(C(=O)CN1CCN(c2cc(-c3ccc(OCc4ccccc4)cc3)ncn2)CC1)c1ccccc1,-71.2% (active)
15,NC1(C#Cc2ccc(F)c(-c3noc4ccccc34)c2)CCCCC1,-18.5% (inactive)
16,CCOc1ccc(C(=O)c2cn(Cc3ccc(F)cc3)c3ccc(F)cc3c2=O)cc1,-1.76% (inactive)
17,COc1cc2ccccc2cc1C(=O)Nc1cccc(-c2nc3ccccc3o2)c1,-27.9% (inactive)
18,Cc1ccc(CNC(=O)CSc2c(C)cnc3c2c(=O)n(C)c(=O)n3C)cc1,-25% (inactive)
19,O=C(Nc1ccc(CN2CCOCC2)cc1)c1cc(Cl)ccc1Cl,-13.5% (inactive)

row,SMILES,"activity change, negative = inhibition"
1,CCc1nn(CC(=O)Nc2cc(C)cc(C)c2)c(=O)c2cc3sccc3n12,-8.76% (inactive)
2,Cn1c(/C(C#N)=C2/CCCCCN2)nc2ccccc21,-40% (inactive)
3,COc1cc(C(=O)Nc2cc(C(F)(F)F)ccc2N2CCOCC2)ccc1O,37.5% (inactive)
4,CC(=O)c1c(C)[nH]c(C(=O)COc2ccc3c(C)cc(=O)oc3c2)c1C,-31.5% (inactive)
5,Nc1ncnc2c1ncn2C1OC(CO)CC1O (stereo unspecified),8.48% (inactive)
6,CCOC(=O)c1ccc(-c2ccc(/C=C(\C#N)C(=O)Nc3ccc(C)cc3)o2)cc1,31.4% (inactive)
7,C=CCN1C(=O)C(O)(CC(=O)c2ccccn2)c2ccccc21 (stereo unspecified),51.3% (inactive)
8,Cc1ccc(OCC(=O)OCc2cc(=O)n3nc(C4CC4)sc3n2)cc1C,-1.4% (inactive)
9,CC1CCCN(c2cc3c(cc2F)c(=O)c(S(=O)(=O)c2cccc(Cl)c2)cn3Cc2ccccc2)C1 (stereo unspecified),-26.5% (inactive)
10,COc1ccc(S(=O)(=O)N2CCCCC2)cc1NC(=O)COc1ccccc1,-25.1% (inactive)
11,COc1ccccc1NC(=O)C1CCN(C(=O)c2ccc(C(C)(C)C)cc2)CC1,28.4% (inactive)
12,CCOC(=O)C1=C(C)NC(C)=C(C(=O)OCC)C1c1ccccn1,1.28% (inactive) and -98.9% (active)
13,COc1ccccc1N1CCN(C(=O)c2ccc(NC3=NC4CS(=O)(=O)CC4S3)cc2)CC1 (stereo unspecified),-1.18% (inactive)
14,Cc1cccc(CC(=O)Nc2cccc(-c3cn4cccnc4n3)c2)c1,10% (inactive)
15,O=C(N/N=C/c1ccc([N+](=O)[O-])o1)c1cn(-c2ccccc2)nc1-c1ccc(F)cc1,-65.8% (active)
16,COc1ccccc1N1CCN(CC(=O)Nc2ccnn2C2CCCC2)CC1,-12% (inactive)
17,Fc1ccc(Cn2nnnc2C(c2cccs2)N2CCCCCC2)cc1 (stereo unspecified),-74.3% (active)
18,Cc1nc2nc(C)c(NS(=O)(=O)c3ccc(C(C)(C)C)cc3)c(=O)n2[nH]1,2.48% (inactive)
